Drawing on PubChem BioAssay (EPA / NIEHS), this text covers outcome and AC50 for 37 compounds.

As usually defined, the AC50 is the concentration at which the activity in the assay is half-maximal.

Some structures have more than one record in an assay (separate samples or runs), and their calls can disagree. The source made the active and inactive calls. Rule for the calls: active = hit-call score of the fitted dose curve at least 0.9, where 1 is the maximum; inactive = score below 0.9.

Read-out in this assay: Macrophage Inflammatory Protein-1 Alpha (MIP1a), CCL3 (gene 6348)
As to the kind of experiment: BSK_IMphg_MIP1a: BioMAP Diversity Plus: IMphg Assay for Macrophage Inflammatory Protein-1 Alpha (MIP1a) Biomarker Activity (AID 2284255). As to conditions: primary human endothelial cells with macrophages. As to the method:
BSK_IMphg is a cell-based, multiplexed-readout assay that uses venular endothelial cells and macrophages, a human vascular primary cell, with measurements taken at 24 hours after chemical dosing in a microplate: 96-well plate.BSK_IMphg_MIP1a is an assay component measured in the BSK_IMphg assay. It measures MIP-1a antibody related to regulation of gene expression using ELISA technology.Data from the assay component BSK_IMphg_MIP1a was analyzed at the endpoint, BSK_IMphg_MIP1a, in the positive analysis fitting direction relative to DMSO as the negative control and baseline of activity. Using a type of binding reporter, gain or loss-of-signal activity can be used to understand protein changes. To generalize the intended target to other relatable targets, this assay endpoint is annotated to the 'cytokine' intended target family, where the subfamily is 'inflammatory factor'.
The levels of cell surface (or secreted, indicated by the prefix "s") biomarker endpoints were measured by ELISA. Overt cytotoxicity to cells in confluent adherent cultures (all systems other than the BT system) was assessed by measuring total protein levels using sulforhodamine B (SRB) staining in parallel cultures at the time of biomarker measurements, indicated as SRB endpoints. For proliferation assays for adherent cell types, individual cell types are cultured at sub-confluence and relative cell numbers quantified by SRB staining at time points optimized for each system (48 h: 3C and CASM3C systems; 72 h: BT and HDF3CGF systems; 96 h: SAg system). SRB was performed by staining cells with 0.1% SRB after fixation with 10% TCA and reading wells at 560 nm.Viability and proliferation of PBMC (T cells) was quantified by Alamar Blue reduction for the SAg and BT systems. For PBMC viability (referred to as PBMC Cytotoxicity within the assay endpoint names), cells were plated (75,000/well in a 96-well plate) and then chemical samples added for 1 h before addition of activators, SEB and TSST-1 (20 ng/mL final concentration each). Cells were incubated for 90 h. Then, Alamar Blue (20 uL/well) (Invitrogen, Cat DAL1100) was added for 6 h, and the plates were read with a fluorescence microplate reader at 546/580 nm (excitation/emission). For PBMC proliferation, cells were plated and activated as above but incubated for only 16 h prior to addition of Alamar Blue. Plates were read after 6 h.
For the compound `C=C(C)C(=O)OCC(F)(F)C(F)(F)C(F)(F)C(F)(F)C(F)(F)C(F)(F)C(F)(F)F`, the result was inactive. For `O=C(O)C(F)(F)C(F)(F)C(F)(F)F`, the result was inactive. For `OCC(F)(F)C(F)(F)C(F)(F)C(F)(F)C(F)(F)C(F)(F)F`, the result was inactive. For the compound `N=C(N)C(F)(F)C(F)(F)C(F)(F)C(F)(F)C(F)(F)C(F)(F)C(F)(F)F`, the outcome was inactive. As for `FC(F)(F)C(F)(F)C(F)(F)C(F)(F)C(F)(F)C(F)(F)C(F)(F)Br`, the outcome was inactive. `O=C(O)C(F)(OC(F)(F)C(F)(OC(F)(F)C(F)(F)C(F)(F)F)C(F)(F)F)C(F)(F)F` (stereo not given): the outcome was inactive.

As for `OCCCC(F)(F)C(F)(F)C(F)(F)C(F)(F)C(F)(F)C(F)(F)C(F)(F)F`, the AC50 is 37.5 µM (active) and the outcome was inactive. Consider `FC(F)(F)C(F)(F)C(F)(F)C(F)(F)CCI`, for which the result was inactive. As to `NC(=O)C(F)(F)C(F)(F)C(F)(F)C(F)(F)F`, the result was inactive. The same measure, in the same setting: the same measure for `COC(=O)CCC(F)(F)C(F)(F)C(F)(F)C(F)(F)F`: “inactive”. Take `FC(F)(F)C(F)(F)C(F)(F)N(C(F)(F)C(F)(F)C(F)(F)F)C(F)(F)C(F)(F)C(F)(F)F`: the result was inactive. On to `O=C(O)C(F)(F)C(F)(F)OC(F)(F)F`, for which the outcome was inactive.

Consider `CC(C)(C)C(=O)CC(=O)C(F)(F)C(F)(F)C(F)(F)F`, for which the concentration at half-maximal activity (AC50) was 44.2 µM (active) and the outcome was inactive. Take `O=S(=O)(OCCOC(F)(F)F)C(F)(F)F`: the outcome was inactive. Consider `C=CC(=O)OCC(F)(F)C(F)(F)C(F)(F)C(F)(F)COC(=O)C=C`, for which the outcome was inactive. With `FC(F)(F)C(F)(F)C(F)(F)C(F)(F)C(F)(F)C(F)(F)C(F)(F)C(F)(F)CCS`, the result was inactive. Still for that read-out and setting: the same measure for `OCC(F)(F)C(F)(F)C(F)(F)C(F)(F)C(F)(F)C(F)F`: “inactive”. As for `Cc1ccc(S(=O)(=O)OCC(F)(F)C(F)(F)C(F)(F)C(F)(F)C(F)(F)C(F)F)cc1`, the result was inactive. As for `O=C(O)C(F)(F)C(F)(F)C(F)F`, the result was inactive.

Take `CCCCCCCCC(F)(F)C(F)(F)C(F)(F)C(F)(F)C(F)(F)C(F)(F)F`: the result was inactive. On to `O=C(O)C(F)(F)C(F)(F)C(F)(F)C(F)(F)F`, for which the outcome was inactive.

In the case of `OCC(F)(F)C(F)(F)C(F)(F)C(F)F`, the result was inactive. Regarding `O=C(O)C(F)(F)C(F)(F)C(F)(F)C(F)(F)C(F)(F)C(F)(F)C(F)(F)C(F)(F)Cl`, the outcome was inactive and the concentration at half-maximal activity (AC50) is 37.3 µM (active). On to `O=C(O)C(F)(F)C(F)(F)F`, for which the result was inactive.

As to `FC(F)(Br)C(F)(F)C(F)(F)C(F)(F)C(F)(F)C(F)(F)Br`, the outcome was inactive. Regarding `O=P(O)(O)OCCC(F)(F)C(F)(F)C(F)(F)C(F)(F)C(F)(F)C(F)(F)F`, the outcome was inactive. The same measure, in the same setting: the same measure for `C=CC(=O)OCC(F)(F)C(F)(F)C(F)(F)C(F)(F)C(F)(F)C(F)(F)C(F)(F)F`: “inactive”; for `C=C(C)C(=O)OCC(F)(F)C(F)(F)C(F)(F)F`: “inactive”; for `C=CC(F)(F)C(F)(F)C(F)(F)C(F)(F)C(F)(F)C(F)(F)C(F)(F)C(F)(F)C=C`: “inactive”. Still for that read-out and setting: in the case of `OCC(F)(F)C(F)(F)C(F)(F)F` it was “inactive”; in that of `O=C(O)C(F)(OC(F)(F)C(F)(OC(F)(F)C(F)(OC(F)(F)C(F)(F)C(F)(F)F)C(F)(F)F)C(F)(F)F)C(F)(F)F` (stereo not given), “inactive”; in that of `FC(F)(F)C(F)(F)C(F)(F)C(F)(F)C(F)(F)C(F)(F)CC1CO1` (stereo not given), “inactive”. Consider `FC(F)(F)C(F)(F)C(F)(F)C(F)(F)C(F)(F)CCI`, for which the outcome was inactive.

Consider `FC(F)(F)C(F)(F)C(F)(F)CI`, for which the result was inactive. Regarding `FC(F)(F)C(F)(F)C(F)(F)C(F)(F)C(F)(F)C(F)(F)C(F)(F)I`, the result was inactive. On the same count and under the same terms, the same measure for `FC(F)(F)C(F)(F)C(F)(F)C(F)(F)C(F)(F)C(F)(F)CCS`: “inactive”. For the compound `O=C(CC(=O)C(F)(F)C(F)(F)F)C(F)(F)F`, the outcome was inactive.
